# Source: publication PMC7862700, “An all-to-all approach to the identification of sequence-specific readers for epigenetic DNA modifications on cytosine”
# Experiments:
# Experiment in all cases: DAPPL (digital affinity profiling via proximity ligation, sequencing); 10 mM Tris-HCl pH 7.5, 50 mM NaCl, 1 mM DTT, 4% glycerol, room temperature, 30 min; GST-TFs on glutathione beads, 16-mer random dsDNA library, 0.1% formaldehyde crosslink after washing; high values mean tight binding
# ELK1 = molecular target: T1, ELK1 (Homo sapiens, UniProt P19419 1-428); conditions: protein: recombinant; tags: N-terminal GST; dsDNA, one strand shown
# T1 sequence: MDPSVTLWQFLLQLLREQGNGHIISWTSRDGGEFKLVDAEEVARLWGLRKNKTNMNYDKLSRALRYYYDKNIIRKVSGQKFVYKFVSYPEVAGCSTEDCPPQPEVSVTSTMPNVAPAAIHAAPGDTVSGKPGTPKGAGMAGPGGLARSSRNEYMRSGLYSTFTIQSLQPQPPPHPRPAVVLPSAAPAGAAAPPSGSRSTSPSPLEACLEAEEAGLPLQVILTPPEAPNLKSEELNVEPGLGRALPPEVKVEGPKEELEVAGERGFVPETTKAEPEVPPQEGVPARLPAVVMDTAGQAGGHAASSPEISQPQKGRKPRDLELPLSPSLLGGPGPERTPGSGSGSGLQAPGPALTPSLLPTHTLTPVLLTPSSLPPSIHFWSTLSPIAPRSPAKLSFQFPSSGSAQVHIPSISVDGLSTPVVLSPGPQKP
# Method in brief: (§1)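 Yeast served to express human transcription factors as GST fusions, which were then captured on glutathione beads and labelled with DNA barcodes. Pooled with a tag-only sample, they were incubated with 200 nmole of a 16-mer random double-stranded DNA library for 30 min at room temperature in Tris/NaCl/DTT/glycerol buffer, washed, crosslinked with 0.1% formaldehyde, ligated by proximity, amplified by PCR and sequenced. Dividing each hexamer's read frequency for a factor by its frequency for the tag-only sample gives the binding signal.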
# GABPA = molecular target: T2, GABPA (Homo sapiens, UniProt Q06546 1-454); conditions: protein: recombinant; tags: N-terminal GST; dsDNA, one strand shown
# T2 sequence: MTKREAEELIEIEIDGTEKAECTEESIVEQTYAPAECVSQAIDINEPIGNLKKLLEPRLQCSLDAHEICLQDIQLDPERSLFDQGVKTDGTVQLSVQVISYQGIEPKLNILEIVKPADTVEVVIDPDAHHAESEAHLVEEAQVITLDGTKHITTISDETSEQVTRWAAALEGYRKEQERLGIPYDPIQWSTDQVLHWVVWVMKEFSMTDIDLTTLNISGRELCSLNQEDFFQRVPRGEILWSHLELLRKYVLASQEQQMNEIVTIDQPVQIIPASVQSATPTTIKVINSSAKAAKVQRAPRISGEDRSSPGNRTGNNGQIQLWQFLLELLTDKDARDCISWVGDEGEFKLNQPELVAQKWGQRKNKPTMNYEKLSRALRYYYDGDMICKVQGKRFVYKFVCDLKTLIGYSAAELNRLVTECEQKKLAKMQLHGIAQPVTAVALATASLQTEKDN
# Method in brief: as §1
# ELF1 = ELF1 (Homo sapiens, UniProt P32519 1-619); conditions: protein: recombinant; tags: N-terminal GST; dsDNA, one strand shown
# Sequence of ELF1 (P32519 whole entry): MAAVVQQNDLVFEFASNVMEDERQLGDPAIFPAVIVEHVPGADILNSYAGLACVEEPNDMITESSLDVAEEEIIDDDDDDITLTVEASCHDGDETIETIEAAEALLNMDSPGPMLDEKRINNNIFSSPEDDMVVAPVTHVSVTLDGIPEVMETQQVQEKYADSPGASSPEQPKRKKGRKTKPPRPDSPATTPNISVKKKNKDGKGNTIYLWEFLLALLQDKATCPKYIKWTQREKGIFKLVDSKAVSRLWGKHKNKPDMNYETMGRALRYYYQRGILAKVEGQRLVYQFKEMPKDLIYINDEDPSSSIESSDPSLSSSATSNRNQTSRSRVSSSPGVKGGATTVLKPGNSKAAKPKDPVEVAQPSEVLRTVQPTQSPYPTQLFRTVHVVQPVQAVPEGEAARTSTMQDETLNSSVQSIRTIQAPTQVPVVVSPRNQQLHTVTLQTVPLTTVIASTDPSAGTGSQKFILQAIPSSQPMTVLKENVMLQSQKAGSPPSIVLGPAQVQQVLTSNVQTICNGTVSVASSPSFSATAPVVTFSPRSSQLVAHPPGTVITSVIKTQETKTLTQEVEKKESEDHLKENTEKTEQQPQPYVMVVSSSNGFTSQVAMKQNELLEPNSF
# Method in brief: as §1
# SPI1 = SPI1 (Homo sapiens, UniProt P17947 1-270); conditions: protein: recombinant; tags: N-terminal GST; dsDNA, one strand shown
# Method in brief: as §1
# HSF1 = HSF1 (Homo sapiens, UniProt Q00613 1-529); conditions: protein: recombinant; tags: N-terminal GST; chain copies: 3; dsDNA, one strand shown
# Sequence of HSF1 (Q00613 whole entry): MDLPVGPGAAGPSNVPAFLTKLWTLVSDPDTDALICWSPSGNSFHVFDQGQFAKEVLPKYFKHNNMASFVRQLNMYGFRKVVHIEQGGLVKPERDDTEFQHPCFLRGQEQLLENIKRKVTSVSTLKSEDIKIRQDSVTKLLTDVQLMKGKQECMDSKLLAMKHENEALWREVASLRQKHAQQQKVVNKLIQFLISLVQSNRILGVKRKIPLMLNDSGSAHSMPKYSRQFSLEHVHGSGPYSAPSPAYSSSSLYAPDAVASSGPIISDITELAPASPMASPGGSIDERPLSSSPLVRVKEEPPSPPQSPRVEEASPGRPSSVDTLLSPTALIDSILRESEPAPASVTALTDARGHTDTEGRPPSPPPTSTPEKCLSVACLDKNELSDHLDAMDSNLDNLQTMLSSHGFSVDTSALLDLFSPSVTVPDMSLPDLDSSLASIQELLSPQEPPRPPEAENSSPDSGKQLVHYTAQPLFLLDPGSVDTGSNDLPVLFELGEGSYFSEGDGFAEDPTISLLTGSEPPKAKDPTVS
# Method in brief: as §1
# ELF4 = ELF4 (Homo sapiens, UniProt Q99607 1-663); conditions: protein: recombinant; tags: N-terminal GST; dsDNA, one strand shown
# Sequence of ELF4 (Q99607 whole entry): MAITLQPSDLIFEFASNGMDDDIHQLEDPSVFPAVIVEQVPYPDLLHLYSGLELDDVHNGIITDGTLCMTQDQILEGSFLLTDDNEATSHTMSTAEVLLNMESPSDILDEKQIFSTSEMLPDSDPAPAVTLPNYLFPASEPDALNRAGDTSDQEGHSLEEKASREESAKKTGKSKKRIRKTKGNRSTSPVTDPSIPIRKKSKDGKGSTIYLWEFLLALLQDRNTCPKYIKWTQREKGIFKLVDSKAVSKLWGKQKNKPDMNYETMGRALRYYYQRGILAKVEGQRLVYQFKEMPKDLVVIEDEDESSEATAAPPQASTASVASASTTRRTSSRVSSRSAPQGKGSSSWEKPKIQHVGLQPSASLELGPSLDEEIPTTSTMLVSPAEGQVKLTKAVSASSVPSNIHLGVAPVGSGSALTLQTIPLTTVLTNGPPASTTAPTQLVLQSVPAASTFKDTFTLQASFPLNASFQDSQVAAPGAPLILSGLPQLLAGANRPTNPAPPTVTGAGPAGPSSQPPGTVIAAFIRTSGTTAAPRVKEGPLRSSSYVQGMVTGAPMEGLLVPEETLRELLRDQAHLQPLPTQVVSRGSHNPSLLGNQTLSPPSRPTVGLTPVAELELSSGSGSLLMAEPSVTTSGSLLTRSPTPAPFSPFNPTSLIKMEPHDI
# Method in brief: as §1
# ELK4 = molecular target: T3, ELK4 (Homo sapiens, UniProt P28324-2 1-405); conditions: protein: recombinant; tags: N-terminal GST; dsDNA, one strand shown
# T3 sequence: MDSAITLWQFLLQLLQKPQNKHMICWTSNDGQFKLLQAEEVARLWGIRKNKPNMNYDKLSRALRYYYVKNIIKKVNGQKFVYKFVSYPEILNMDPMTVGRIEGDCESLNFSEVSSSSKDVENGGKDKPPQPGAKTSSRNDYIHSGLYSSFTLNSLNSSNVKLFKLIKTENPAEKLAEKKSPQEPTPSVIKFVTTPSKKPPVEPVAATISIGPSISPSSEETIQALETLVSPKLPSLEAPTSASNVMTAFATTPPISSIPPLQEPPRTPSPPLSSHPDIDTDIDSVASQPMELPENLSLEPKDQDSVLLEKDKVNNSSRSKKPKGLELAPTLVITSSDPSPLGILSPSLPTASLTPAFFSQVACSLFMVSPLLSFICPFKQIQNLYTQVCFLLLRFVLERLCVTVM
# Method in brief: as §1
# ETV2 = molecular target: T4, ETV2 (Homo sapiens, UniProt O00321 1-342); conditions: protein: recombinant; tags: N-terminal GST; dsDNA, one strand shown
# T4 sequence: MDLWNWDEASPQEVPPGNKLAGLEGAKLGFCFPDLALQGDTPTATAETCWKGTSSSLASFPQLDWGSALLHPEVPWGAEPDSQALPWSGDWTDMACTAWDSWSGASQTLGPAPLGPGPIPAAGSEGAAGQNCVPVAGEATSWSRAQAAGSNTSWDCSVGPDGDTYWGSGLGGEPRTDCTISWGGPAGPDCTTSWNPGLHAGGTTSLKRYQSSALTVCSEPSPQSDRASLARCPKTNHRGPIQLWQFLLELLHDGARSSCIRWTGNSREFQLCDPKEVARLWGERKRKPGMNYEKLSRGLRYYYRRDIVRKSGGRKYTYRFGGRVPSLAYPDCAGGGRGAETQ
# Method in brief: as §1
# ELF3 = molecular target: T5, ELF3 (Homo sapiens, UniProt P78545 1-371); conditions: protein: recombinant; tags: N-terminal GST; dsDNA, one strand shown
# T5 sequence: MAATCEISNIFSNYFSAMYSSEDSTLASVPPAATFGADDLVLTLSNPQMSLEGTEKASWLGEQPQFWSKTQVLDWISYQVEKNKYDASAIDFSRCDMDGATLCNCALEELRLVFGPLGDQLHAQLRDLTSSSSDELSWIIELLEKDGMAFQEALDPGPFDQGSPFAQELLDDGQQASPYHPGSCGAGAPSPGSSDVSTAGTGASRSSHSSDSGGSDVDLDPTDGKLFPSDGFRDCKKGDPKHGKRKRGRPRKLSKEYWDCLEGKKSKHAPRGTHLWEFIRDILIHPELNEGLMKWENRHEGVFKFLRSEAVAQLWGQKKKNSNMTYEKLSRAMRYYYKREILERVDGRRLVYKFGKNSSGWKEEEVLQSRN
# Method in brief: as §1
# CRX = CRX (Homo sapiens, UniProt O43186 1-299); conditions: protein: recombinant; tags: N-terminal GST; dsDNA, one strand shown
# Sequence of CRX (O43186 whole entry): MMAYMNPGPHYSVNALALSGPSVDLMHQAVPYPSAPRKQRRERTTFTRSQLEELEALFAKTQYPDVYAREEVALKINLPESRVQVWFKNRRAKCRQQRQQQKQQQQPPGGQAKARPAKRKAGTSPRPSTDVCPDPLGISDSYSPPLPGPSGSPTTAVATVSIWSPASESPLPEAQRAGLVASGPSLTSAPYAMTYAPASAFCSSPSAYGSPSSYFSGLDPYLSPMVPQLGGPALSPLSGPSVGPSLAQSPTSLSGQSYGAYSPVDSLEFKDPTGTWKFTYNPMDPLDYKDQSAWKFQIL
# Method in brief: as §1
# ERF = molecular target: T6, ERF (Homo sapiens, UniProt P50548 1-548); conditions: protein: recombinant; tags: N-terminal GST; dsDNA, one strand shown
# T6 sequence: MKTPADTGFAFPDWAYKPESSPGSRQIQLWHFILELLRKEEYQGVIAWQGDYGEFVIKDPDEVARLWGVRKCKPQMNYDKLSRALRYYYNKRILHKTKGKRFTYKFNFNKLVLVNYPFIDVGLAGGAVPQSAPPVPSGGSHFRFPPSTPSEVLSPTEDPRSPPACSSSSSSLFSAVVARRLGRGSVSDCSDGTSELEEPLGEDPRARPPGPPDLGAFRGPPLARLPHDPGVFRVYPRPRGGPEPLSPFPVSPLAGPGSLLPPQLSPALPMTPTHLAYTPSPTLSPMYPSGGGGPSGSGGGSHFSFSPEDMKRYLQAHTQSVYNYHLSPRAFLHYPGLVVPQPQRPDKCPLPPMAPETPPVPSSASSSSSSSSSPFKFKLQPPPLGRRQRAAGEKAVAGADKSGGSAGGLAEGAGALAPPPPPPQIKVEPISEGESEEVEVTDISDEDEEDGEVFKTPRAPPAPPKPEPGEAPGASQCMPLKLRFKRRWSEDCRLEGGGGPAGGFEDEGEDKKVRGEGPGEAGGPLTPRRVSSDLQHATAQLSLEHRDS
# Method in brief: as §1
# ETV3L = molecular target: T7, ETV3L (Homo sapiens, UniProt Q6ZN32 1-361); conditions: protein: recombinant; tags: N-terminal GST; dsDNA, one strand shown
# T7 sequence: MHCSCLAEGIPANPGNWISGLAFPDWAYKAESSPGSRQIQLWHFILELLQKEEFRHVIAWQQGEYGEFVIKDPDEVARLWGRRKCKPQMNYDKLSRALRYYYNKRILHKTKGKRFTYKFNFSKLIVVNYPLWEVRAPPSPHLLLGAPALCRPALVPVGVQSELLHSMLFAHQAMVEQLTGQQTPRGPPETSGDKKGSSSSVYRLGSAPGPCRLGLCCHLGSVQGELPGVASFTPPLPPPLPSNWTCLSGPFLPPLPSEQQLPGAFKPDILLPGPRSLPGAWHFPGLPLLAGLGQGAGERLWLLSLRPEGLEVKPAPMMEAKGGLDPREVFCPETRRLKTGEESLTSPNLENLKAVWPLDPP
# Method in brief: as §1
# ETS2 = molecular target: T8, ETS2 (Homo sapiens, UniProt P15036 1-469); conditions: protein: recombinant; tags: N-terminal GST; dsDNA, one strand shown
# T8 sequence: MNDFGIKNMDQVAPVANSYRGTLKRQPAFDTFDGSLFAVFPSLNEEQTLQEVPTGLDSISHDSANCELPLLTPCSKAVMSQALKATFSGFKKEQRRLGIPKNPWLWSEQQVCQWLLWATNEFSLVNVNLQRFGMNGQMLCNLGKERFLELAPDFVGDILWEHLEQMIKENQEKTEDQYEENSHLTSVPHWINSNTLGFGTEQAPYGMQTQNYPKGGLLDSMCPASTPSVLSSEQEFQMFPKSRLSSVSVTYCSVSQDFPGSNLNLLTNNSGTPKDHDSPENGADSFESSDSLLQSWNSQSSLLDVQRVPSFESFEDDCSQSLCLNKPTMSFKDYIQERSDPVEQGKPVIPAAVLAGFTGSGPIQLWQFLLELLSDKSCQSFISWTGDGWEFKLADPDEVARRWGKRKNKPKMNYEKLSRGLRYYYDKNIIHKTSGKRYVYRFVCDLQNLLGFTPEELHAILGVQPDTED
# Method in brief: as §1
# SPDEF = molecular target: T9, SPDEF (Homo sapiens, UniProt O95238 1-335); conditions: protein: recombinant; tags: N-terminal GST; dsDNA, one strand shown
# T9 sequence: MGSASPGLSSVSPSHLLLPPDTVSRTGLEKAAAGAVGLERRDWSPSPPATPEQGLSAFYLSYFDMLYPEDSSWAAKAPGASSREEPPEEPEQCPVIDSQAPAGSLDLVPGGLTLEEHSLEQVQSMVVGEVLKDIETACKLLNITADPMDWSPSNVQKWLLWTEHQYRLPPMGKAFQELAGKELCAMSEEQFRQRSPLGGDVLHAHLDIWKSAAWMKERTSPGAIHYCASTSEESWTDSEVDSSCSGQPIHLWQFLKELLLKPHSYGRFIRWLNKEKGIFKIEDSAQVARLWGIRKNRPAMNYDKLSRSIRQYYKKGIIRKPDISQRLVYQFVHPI
# Method in brief: as §1
# ETV7 = molecular target: T10, ETV7 (Homo sapiens, UniProt Q9Y603 1-341); conditions: protein: recombinant; tags: N-terminal GST; dsDNA, one strand shown
# T10 sequence: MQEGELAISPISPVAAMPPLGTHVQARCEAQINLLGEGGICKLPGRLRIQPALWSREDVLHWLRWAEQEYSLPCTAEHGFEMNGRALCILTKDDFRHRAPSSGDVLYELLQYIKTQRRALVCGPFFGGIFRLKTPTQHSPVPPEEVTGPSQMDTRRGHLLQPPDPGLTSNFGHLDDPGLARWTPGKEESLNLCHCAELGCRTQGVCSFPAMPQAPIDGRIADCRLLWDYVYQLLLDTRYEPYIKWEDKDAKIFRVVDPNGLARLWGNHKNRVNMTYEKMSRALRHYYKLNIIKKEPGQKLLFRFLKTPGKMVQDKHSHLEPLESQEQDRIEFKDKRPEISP
# Method in brief: as §1
# ELF5 = molecular target: T11, ELF5 (Homo sapiens, UniProt Q9UKW6-2 1-255); conditions: protein: recombinant; tags: N-terminal GST; dsDNA, one strand shown
# T11 sequence: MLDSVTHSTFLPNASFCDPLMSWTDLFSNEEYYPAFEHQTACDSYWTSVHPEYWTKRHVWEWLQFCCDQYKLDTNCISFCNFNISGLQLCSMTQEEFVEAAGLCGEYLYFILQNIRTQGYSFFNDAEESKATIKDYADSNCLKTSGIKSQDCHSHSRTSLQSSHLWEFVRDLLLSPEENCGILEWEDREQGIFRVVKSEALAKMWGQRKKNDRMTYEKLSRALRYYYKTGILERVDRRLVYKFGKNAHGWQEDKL
# Method in brief: as §1
# ETV3 = molecular target: T12, ETV3 (Homo sapiens, UniProt P41162-2 1-143); conditions: protein: recombinant; tags: N-terminal GST; dsDNA, one strand shown
# T12 sequence: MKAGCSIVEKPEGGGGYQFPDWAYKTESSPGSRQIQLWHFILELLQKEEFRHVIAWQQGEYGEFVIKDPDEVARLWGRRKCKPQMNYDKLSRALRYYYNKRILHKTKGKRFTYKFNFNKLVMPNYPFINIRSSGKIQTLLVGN
# Method in brief: as §1
# ETV6 = ETV6 (Homo sapiens, UniProt P41212 1-452); conditions: protein: recombinant; tags: N-terminal GST; dsDNA, one strand shown
# Sequence of ETV6 (P41212 whole entry): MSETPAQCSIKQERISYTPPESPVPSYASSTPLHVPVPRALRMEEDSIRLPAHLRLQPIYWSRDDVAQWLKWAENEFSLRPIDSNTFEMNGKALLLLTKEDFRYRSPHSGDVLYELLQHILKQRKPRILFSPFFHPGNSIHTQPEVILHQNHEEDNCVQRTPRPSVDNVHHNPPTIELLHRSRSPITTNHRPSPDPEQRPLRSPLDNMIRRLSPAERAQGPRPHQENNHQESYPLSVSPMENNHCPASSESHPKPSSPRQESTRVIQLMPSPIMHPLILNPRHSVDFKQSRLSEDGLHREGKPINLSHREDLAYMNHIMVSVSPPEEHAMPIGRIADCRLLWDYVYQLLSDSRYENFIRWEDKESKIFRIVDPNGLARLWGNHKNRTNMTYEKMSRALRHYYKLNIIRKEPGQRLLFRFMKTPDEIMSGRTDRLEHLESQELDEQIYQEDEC
# Method in brief: as §1
sequence,measurement,setting,value
AGAATA,binding signal,ELK1,"1.04 fold enrichment (6-mer frequency, TF over GST control)"
same,binding signal,GABPA,"1 fold enrichment (6-mer frequency, TF over GST control)"
same,binding signal,ELF1,"1.01 fold enrichment (6-mer frequency, TF over GST control)"
same,binding signal,SPI1,"1 fold enrichment (6-mer frequency, TF over GST control)"
same,binding signal,HSF1,"2.32 fold enrichment (6-mer frequency, TF over GST control)"
same,binding signal,ELF4,"1.06 fold enrichment (6-mer frequency, TF over GST control)"
same,binding signal,ELK4,"1.02 fold enrichment (6-mer frequency, TF over GST control)"
same,binding signal,ETV2,"1.07 fold enrichment (6-mer frequency, TF over GST control)"
same,binding signal,ELF3,"1.04 fold enrichment (6-mer frequency, TF over GST control)"
same,binding signal,CRX,"1.42 fold enrichment (6-mer frequency, TF over GST control)"
same,binding signal,ERF,"1.03 fold enrichment (6-mer frequency, TF over GST control)"
same,binding signal,ETV3L,"1.04 fold enrichment (6-mer frequency, TF over GST control)"
same,binding signal,ETS2,"1 fold enrichment (6-mer frequency, TF over GST control)"
same,binding signal,SPDEF,"1.04 fold enrichment (6-mer frequency, TF over GST control)"
same,binding signal,ETV7,"1.08 fold enrichment (6-mer frequency, TF over GST control)"
same,binding signal,ELF5,"1.04 fold enrichment (6-mer frequency, TF over GST control)"
same,binding signal,ETV3,"1.04 fold enrichment (6-mer frequency, TF over GST control)"
same,binding signal,ETV6,"1.07 fold enrichment (6-mer frequency, TF over GST control)"
